The experiment is described as follows: chemical genetic growth profiling, strain panel (AID 1159580).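 Note: tested at 20 µM; growth read once vehicle control cultures reached saturation at 30 °C; 1 = growth at the plate median or of vehicle wells; lower values mean less growth of the strain.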 The settings on record: S. cerevisiae deletion strains, growth OD.
Where [1] appears, read: locus YAL013W, strain DEP1, active compounds read low.
[2] abbreviates: locus YAL040C, strain CLN3, active compounds read low.
Setting [3] is: locus YCL061C, strain MRC1 (second series), active compounds read low.
[4] abbreviates: locus YDR363W, strain ESC2, active compounds read low.
Setting [5] is: locus YER002W, strain NOP16, active compounds read low.
The mark [6] stands for this setting: locus YGR078C, strain PAC10, active compounds read low.
Where [7] appears, read: locus YMR263W, strain SAP30, active compounds read low.
[8] abbreviates: locus YMR307W, strain GAS1, active compounds read low.
[9] abbreviates: locus YNL128W, strain TEP1, active compounds read low.
[10] abbreviates: locus YNL175C, strain NOP13, active compounds read low.
Setting [11] is: locus YNL197C, strain WHI3, active compounds read low.
Where [12] appears, read: locus YNL224C, strain SQS1, active compounds read low.
Setting [13] is: locus YOR083W, strain WHI5 (second series), active compounds read low.
The mark [14] stands for this setting: locus YPL055C, strain LGE1, active compounds read low.
The mark [15] stands for this setting: locus YGR229C, strain SMI1, active compounds read low.
[16] abbreviates: locus YNL322C, strain KRE1, active compounds read low.
The mark [17] stands for this setting: locus YPL241C, strain CIN2, active compounds read low.
Setting [18] is: locus YDR150W, strain NUM1, active compounds read low.
The mark [19] stands for this setting: locus YJR075W, strain HOC1, active compounds read low.
Where [20] appears, read: locus YNL153C, strain GIM3, active compounds read low.

Out of some 5,500 compounds screened, about 2,000 (36%) were called active. Roughly 18% stayed inconclusive and do not appear here. The list shows a part of the results. A number with no mark means an inactive call. Cut-off read from the data, not from the text of the source: active = normalized growth mostly below about 0.91 (no sharp cut-off); inconclusive = no clear call, values can overlap the other calls; inactive = mostly above about 0.92.

Take `COc1cc(C=C(C#N)C#N)cc(O)c1O`: the normalized growth under setting [1] is 1.01; the normalized growth under setting [2] is 0.941; the normalized growth under setting [3] is 0.979; the normalized growth under setting [4] was 0.997; the normalized growth under setting [5] was 1; the normalized growth under setting [6] is 0.982. Also, the normalized growth is 0.993 under setting [7]; 0.993 under setting [8]; 0.968 under setting [9]; 0.972 under setting [10]; 0.978 under setting [11]; 0.969 under setting [12]. Besides, the normalized growth is, setting by setting: under setting [13], 0.997; under setting [14], 1.01.
For the compound `N#C/C(=C\c1ccc(O)c(O)c1)C(=O)NCCCNC(=O)/C(C#N)=C/c1ccc(O)c(O)c1`, the normalized growth runs as follows: under setting [2], 0.994; under setting [3], 1.01; under setting [4], 0.999; under setting [5], 0.987; under setting [6], 0.992; under setting [15], 0.758 (active). For the same compound, the normalized growth under setting [8] was 0.982; the normalized growth under setting [10] was 1.01; the normalized growth under setting [11] was 0.988; the normalized growth under setting [12] was 1; the normalized growth under setting [16] is 0.981; the normalized growth under setting [13] was 1.01. Also, under setting [17], the normalized growth is 0.997.
Take `N#CC(C#N)=Cc1ccc(O)c(O)c1`: the normalized growth under setting [1] is 1; the normalized growth under setting [2] is 1.01; the normalized growth under setting [3] is 1; the normalized growth under setting [18] is 0.998; the normalized growth under setting [4] is 1.02; the normalized growth under setting [5] is 0.992. The normalized growth under setting [15] is 0.982; the normalized growth under setting [19] was 0.959; the normalized growth under setting [8] is 0.988; the normalized growth under setting [10] was 0.998; the normalized growth under setting [11] is 0.995; the normalized growth under setting [12] was 0.998. Further, the normalized growth under setting [13] is 1.03.
Turning to `COc1cc(/C=C(\C#N)C(=O)c2ccc(O)c(O)c2)cc(I)c1O`, the normalized growth is 1.02 under setting [1]; 1.03 under setting [2]; 1.02 under setting [3]; 1.02 under setting [4]; 1 under setting [5]; 0.971 under setting [15]. Moreover, the normalized growth under setting [7] was 1.02; the normalized growth under setting [8] is 1.03; the normalized growth under setting [9] was 1.01; the normalized growth under setting [20] was 1.02; the normalized growth under setting [10] was 0.984; the normalized growth under setting [11] is 1.04. Also, the normalized growth is 1 under setting [12], 1.03 under setting [16] and 1.02 under setting [13].
Turning to `N#CC(C#N)=Cc1cc(O)c(O)c(O)c1`, the normalized growth is, setting by setting: under setting [2], 0.951; under setting [3], 0.998; under setting [18], 0.988; under setting [4], 1; under setting [5], 0.996; under setting [15], 0.97. Also, the normalized growth was 0.996 under setting [7]; 0.995 under setting [8]; 0.986 under setting [9]; 0.975 under setting [20]; 1.01 under setting [10]; 1.01 under setting [11]. Also, the normalized growth reads like this: under setting [12], 0.999; under setting [13], 0.995; under setting [17], 0.999.
For `N#C/C(=C\c1ccc(O)c(O)c1)C(=O)NCCCc1ccccc1`, the normalized growth runs as follows: under setting [2], 0.98; under setting [3], 1; under setting [18], 0.991; under setting [4], 1.01; under setting [5], 0.993; under setting [6], 1. Further, the normalized growth runs as follows: under setting [15], 0.941; under setting [8], 0.996; under setting [9], 0.996; under setting [10], 0.998; under setting [11], 1.01; under setting [12], 1. Also, the normalized growth reads like this: under setting [16], 1; under setting [13], 1.01; under setting [14], 0.991.
As for `N#C/C(=C\c1ccc(O)c(O)c1)C(=O)c1ccc(O)c(O)c1`, the normalized growth under setting [2] was 1; the normalized growth under setting [3] was 0.995; the normalized growth under setting [18] was 0.997; the normalized growth under setting [4] is 0.994; the normalized growth under setting [5] was 1.02; the normalized growth under setting [6] is 0.99. The normalized growth reads like this: under setting [15], 1.03; under setting [8], 0.99; under setting [20], 1.04; under setting [10], 0.961; under setting [11], 0.994; under setting [12], 1. Also, the normalized growth is 0.99 under setting [16], 0.999 under setting [13] and 0.991 under setting [17].
As for `COc1cc(/C=C(\C#N)C(N)=S)cc(OC)c1OC`, the normalized growth under setting [1] was 0.979; the normalized growth (locus YBR229C, strain ROT2, active compounds read low) was 1.02; the normalized growth (locus YCL061C, strain MRC1, active compounds read low) was 1; the normalized growth (locus YDL101C, strain DUN1, active compounds read low) is 0.943; the normalized growth (locus YDL134C, strain PPH21, active compounds read low) is 0.943; the normalized growth under setting [18] was 0.961. The normalized growth (locus YEL061C, strain CIN8, active compounds read low) was 0.674 (active); the normalized growth under setting [6] is 0.977; the normalized growth (locus YHR030C, strain SLT2, active compounds read low) was 0.476 (active); the normalized growth (locus YHR087W, strain rtc3, active compounds read low) was 0.986; the normalized growth (locus YJL187C, strain SWE1, active compounds read low) was 0.942; the normalized growth (locus YJR043C, strain POL32, active compounds read low) is 0.986. Also, the normalized growth reads like this: under setting [19], 0.983; (locus YKL190W, strain CNB1, active compounds read low) 0.71 (active); (locus YLR039C, strain RIC1, active compounds read low) 0.854; (locus YLR058C, strain SHM2 (second series), active compounds read low) 1.01; (locus YLR085C, strain ARP6, active compounds read low) 0.377 (active); (locus YLR262C, strain YPT6, active compounds read low) 0.832. Moreover, the normalized growth is, setting by setting: (locus YML094W, strain GIM5, active compounds read low) 0.86 (active); (locus YMR219W, strain ESC1, active compounds read low) 1.02; under setting [7], 0.982; under setting [8], 1.15; under setting [20], 0.989; (locus YNL298W, strain CLA4 (second series), active compounds read low) 0.886. The normalized growth is, setting by setting: under setting [16], 0.987; (locus YNR030W, strain Alg12, active compounds read low) 0.761 (active); under setting [14], 0.966; under setting [17], 0.558 (active); (locus YPR135W, strain CTF4, active compounds read low) 0.756.
